From PubChem BioAssay (NCATS)
Inconclusive results are not listed. Unmarked numbers belong to inactive results. Active and inactive are the calls of the source. Calls follow the shape of the dose curve; as a rule, active = well fitted activation curve with a large enough effect; inconclusive = small, poorly fitted or top-dose-only effect; inactive = no such curve, though single readings can be large or run the other way.

molecular target: D(1A) dopamine receptor (Homo sapiens) (UniProt P21728); test: HTS Assay for Allosteric Agonists of the Human D1 Dopamine Receptor: Primary Screen for Potentiators (AID 488982); conditions: HEK293 T-REx D1 inducible cells, calcium flux, kinetic fluorescence; series mostly up to 8.37 µM; activity, positive = potentiation: at the top concentration; as to activity, positive = potentiation: 0% is about no effect
Sequence (P21728 whole entry, looked up): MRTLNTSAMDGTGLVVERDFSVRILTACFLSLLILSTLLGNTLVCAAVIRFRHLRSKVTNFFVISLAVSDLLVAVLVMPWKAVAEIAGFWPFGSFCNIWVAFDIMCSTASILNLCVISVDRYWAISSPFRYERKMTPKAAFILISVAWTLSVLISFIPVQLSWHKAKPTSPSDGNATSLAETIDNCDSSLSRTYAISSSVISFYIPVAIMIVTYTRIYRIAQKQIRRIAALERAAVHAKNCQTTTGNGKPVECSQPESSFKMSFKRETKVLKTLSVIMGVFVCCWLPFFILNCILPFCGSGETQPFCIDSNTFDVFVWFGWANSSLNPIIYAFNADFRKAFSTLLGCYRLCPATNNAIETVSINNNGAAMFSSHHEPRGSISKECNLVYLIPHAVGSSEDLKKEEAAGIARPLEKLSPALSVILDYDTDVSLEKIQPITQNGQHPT
Source text: Dopamine receptors (DARs) are involved in the etiology and/or therapy of a number of neuropsychiatric and endocrine disorders. For instance, all receptor-based antiparkinsonian drugs work via stimulating the […] DAR subtype whereas all FDA-approved antipsychotic agents are antagonists of this receptor. […] There are three different types of allosteric modulators that we are seeking, two of which will stimulate or augment receptor signaling, allosteric agonists and potentiators, while the third, allosteric antagonists, will attenuate receptor signaling. The present primary screening assay measures compound agonism by tracking calcium flux in a […], inducible Hek293 Trex D1 cell line.
Freshly passaged cells are plated in 1536 well black, clear bottom plates at a density of 4000 cells/well in 3 ul of complete media containing 1x tetracycline inducer. After an overnight incubation at 30 C in 5% CO2, cells are loaded with 2 ul of the no wash Calcium Assay Kit (ABD Bioquest) and incubated at room temperature for 30 to 90 minutes. A 10 cycle (1 second/cycle) baseline measurement is taken and then the FDSS online 1536 pintool delivers 23 nl of compound library (as well as dopamine controls) to the plate. The plate is measured for kinetically at 1 cycle/sec for 180 seconds and is considered to be the agonist portion of the assay (eg, compounds which activate a positive calcium response during this portion are flagged as potential agonists). Following the 180 second read, 1 ul of an EC20 of dopamine is delivered by an onboard pipette head. Measurements are taken kinetically for an additional 180 seconds.
Potency is read from the fitted curve at half-maximal effect.

Row | SMILES | activity, positive = potentiation [%] | Potency
1 | Cc1nnc(SCC2=C(C(=O)O)N3C(=O)[C@@H](NC(=O)Cn4cnnn4)[C@H]3SC2)s1 | 20.2 | –
2 | CC(C)[N+](C)(CCOC(=O)C1c2ccccc2Oc2ccccc21)C(C)C | 36.6 | –
3 | COCCc1ccc(OCC(O)CNC(C)C)cc1 (stereo not given) | 11.6 | –
4 | COc1cc(Cc2cnc(N)nc2N)cc(OC)c1OC | -17.5 | –
5 | NC(=O)c1ncn([C@@H]2O[C@H](CO)[C@@H](O)[C@H]2O)c1O | 11.4 | –
6 | CCN(CC)CCCN(c1ccccc1)C1Cc2ccccc2C1 | -32.8 | –
7 | CCN(CC)CC(=O)Nc1c(C)cccc1C | 13.5 | –
8 | Cc1ccc(S(=O)(=O)NC(=O)NN2CCCCCC2)cc1 | -4.96 | –
9 | CCN1CCc2nc(N)oc2CC1 | 18.3 | –
10 | CCOC(=O)C1=C(C)NC(C)=C(C(=O)OC)C1c1cccc(Cl)c1Cl (stereo not given) | -19.2 | –
11 | CCc1cccc(N(C)C(N)=Nc2cccc3ccccc23)c1 | -5.75 | –
12 | CC1=C(C)C(=O)C(CCCCC#CCCCC#CCO)=C(C)C1=O | -9.29 | –
13 | CCCOc1ccccc1-c1nc2n[nH]nc2c(=O)[nH]1 | -11.1 | –
14 | COCCOC(=O)C1=C(C)NC(C)=C(C(=O)OC(C)C)C1c1cccc([N+](=O)[O-])c1 (stereo not given) | -36 | –
15 | CC(=O)Oc1cc(C(C)C)c(OCCN(C)C)cc1C | 4.08 | –
16 | CN(C)CCCN1c2ccccc2Sc2ccccc21 | -145 | –
17 | COC(=O)C1=C(C)NC(C)=C(C(=O)OC(C)(C)CN(C)CCC(c2ccccc2)c2ccccc2)C1c1cccc([N+](=O)[O-])c1 (stereo not given) | -18.3 | –
18 | COCCCC/C(=N\OCCN)c1ccc(C(F)(F)F)cc1 | 8.11 | –
19 | Cc1nc2c([nH]1)c(=O)n(C)c(=O)n2Cc1ccco1 | -5.34 | –
20 | NCCCNCCSP(=O)(O)O | 8.15 | –

Row | SMILES | activity, positive = potentiation [%] | Potency
21 | CCC(=O)c1ccc2c(c1)N(CCCN(C)C)c1ccccc1S2 | -99.8 | –
22 | CCCCNc1c(C(=O)OCC)c(C)nc2c1cnn2CC | 15.3 | –
23 | CC(C)NNC(=O)c1ccncc1 | 10.6 | –
24 | C[N+](C)(C)CCOC(=O)CCC(=O)OCC[N+](C)(C)C | 8.67 | –
25 | C[N+](C)(C)CCOC(N)=O | -8.44 | –
26 | CC(C)(C)NCC(O)c1cc(O)cc(O)c1 (stereo not given) | 19.9 | –
27 | C#CCN(C)CCCOc1ccc(Cl)cc1Cl | -61.8 | –
28 | OC(CCN1CCCCC1)(c1ccccc1)C1CCCCC1 (stereo not given) | -6.23 | –
29 | C[N+](C)(C)CCCCCCCCCC[N+](C)(C)C | -2.45 | –
30 | O=C(CCNNC(=O)c1ccncc1)NCc1ccccc1 | 11.5 | –
31 | CC(=O)Nc1nnc(S(N)(=O)=O)s1 | 16.9 | –
32 | CCCN(CCC)CCc1cccc2c1CC(=O)N2 | 0.549 | –
33 | CN(C)C(=O)Oc1cccc([N+](C)(C)C)c1 | 4.85 | –
34 | Cc1ccc(=O)n(-c2ccccc2)c1 | -3.24 | –
35 | COc1cc2c(cc1OC)-c1cc(=Nc3c(C)cc(C)cc3C)n(C)c(=O)n1CC2 | 22.7 | –
36 | NC(=O)N1c2ccccc2C=Cc2ccccc21 | 18.6 | –
37 | CC(C)(Oc1ccc(CCNC(=O)c2ccc(Cl)cc2)cc1)C(=O)O | -49.3 | –
38 | CN(C)CC/C=C1\c2ccccc2COc2ccccc21 | -118 | –
39 | CCN(CC)CCNC(=O)c1ccc(NC(C)=O)cc1 | 13.6 | –
40 | CC(=O)[C@]1(O)Cc2c(O)c3c(c(O)c2[C@@H](O[C@H]2C[C@H](N)[C@H](O)[C@H](C)O2)C1)C(=O)c1ccccc1C3=O | – | 2910 nM (active)
